Assay results reported in the supplement of paper PMC12636033.
± gives the standard deviation of the averaged measurements. In all, about 33,000 sequences were measured (“E-score (rank enrichment, -0.5 to 0.5)”: median about -0.0075, highest 2% from about 0.23 on). This is one part of a sample in which the highest values are shown more often than they occur.

test system: WT Max(13-93) synthetic (M65Nle); assay: PBM 8-mer E-score (E-score (rank enrichment, -0.5 to 0.5)); higher = stronger preferential binding
Experimental: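 Protein binding microarray (universal PBM chip covering all 10-mers in fixed probe flanks) with chemically synthesized human Max(13-93) bHLH-LZ analogs (not full-length Max) bearing noncanonical residues (hArg, Tha, Aib, Nle at 65) and aromatic Cys staples. Read-out per 8-mer (and its reverse complement): E-score (rank-based enrichment, -0.5 to 0.5) and Z-score of median probe intensity.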

| Sequence | PBM 8-mer E-score |
| --- | --- |
| ACCCTTAC | 0.0907 ± 0.047 |
| CATGGTCC | 0.0038 ± 0.074 |
| TCATGCGA | 0.034 ± 0.055 |
| GCGTGTAC | 0.125 ± 0.015 |
| AAAATGAC | 0.174 ± 0.013 |
| GCGTTTAA | 0.0231 ± 0.056 |
| CAATCACC | 0.0883 ± 0.0053 |
| CTCGAAAG | -0.184 ± 0.043 |
| ATATGTGC | 0.181 ± 0.014 |
| ACCTCAAG | 0.0864 ± 0.0059 |
| GTCAAGAA | 0.12 ± 0.082 |
| ATGGTGCA | 0.264 ± 0.074 |
| CAAAAACC | 0.241 ± 0.035 |
| ACAACGTA | 0.024 ± 0.002 |
| AGATGGTG | 0.00749 ± 0.089 |
| AAGCATGC | 0.312 ± 0.066 |
| ACGTGGGC | 0.33 ± 0.012 |
| CATCTCTA | -0.0266 ± 0.00032 |
| CAAAACCA | 0.0992 ± 0.086 |
| AACATGTC | 0.12 ± 0.037 |
| ATGATCGC | -5e-06 ± 0.043 |
| TCCATTAA | 0.0431 ± 0.0063 |
| TATATACA | 0.0403 ± 0.021 |

| Sequence | PBM 8-mer E-score |
| --- | --- |
| AGTATTTA | 0.186 ± 0.058 |
| CCGTGGGC | -0.129 ± 0.18 |
| CCATGTTC | -0.00628 ± 0.14 |
| CCGTGTTC | 0.034 ± 0.081 |
| AATAATTA | 0.237 ± 0.058 |
| AAATGTGT | 0.224 ± 0.085 |
| CCGCTCGC | -0.0861 ± 0.086 |
| GCAAACAC | 0.156 ± 0.07 |
| GTGTCATA | 0.291 ± 0.0065 |
| CTCATAGA | -0.0903 ± 0.024 |
| ACATGAAT | 0.245 ± 0.071 |
| ATATAGTA | 0.228 ± 0.029 |
| ACATATCA | 0.252 ± 0.013 |
| CCTAGTCA | -0.0758 ± 0.01 |
| GGTGTAAC | -0.0257 ± 0.043 |
| ACCCACGA | -0.0551 ± 0.047 |
| TACGAGTA | 0.173 ± 0.023 |
| GCATGCAC | 0.277 ± 0.0097 |
| TACATAAA | 0.234 ± 0.02 |
| AGGATGTG | -0.105 ± 0.014 |
| ACAAGTGA | 0.0895 ± 0.13 |
| AAAAACCA | 0.238 ± 0.057 |
| CATGCAAC | 0.287 ± 0.054 |

| Sequence | PBM 8-mer E-score |
| --- | --- |
| ATAAATTG | 0.0667 ± 0.085 |
| ATATACAC | 0.161 ± 0.055 |
| CTGGTGAA | -0.0735 ± 0.0064 |
| ACATATAC | -0.00226 ± 0.03 |
| AAGGAGGA | -0.0623 ± 0.0073 |
| CTTAATTC | 0.258 ± 0.0064 |
| ATAATTAG | 0.237 ± 0.16 |
| CCGTGCCA | -0.0364 ± 0.14 |
| TTGAAAAA | 0.234 ± 0.043 |
| ACCATGCT | 0.277 ± 0.028 |
| AGCATGGG | 0.128 ± 0.096 |
| CACACGCC | 0.0838 ± 0.085 |
| AGGTGTTG | -0.0777 ± 0.036 |
| GGACTGCA | -0.017 ± 0.043 |
| ACCAGACA | -0.0218 ± 0.036 |
| TGGAGGAA | -0.0087 ± 0.04 |
| ACATGTCC | 0.212 ± 0.03 |
| ATGTGGAG | 0.1647 ± 0.0014 |
| ACAATGAC | 0.0383 ± 0.055 |
| ACGCGTGG | 0.212 ± 0.03 |
| CTCGCGGC | -0.138 ± 0.055 |
| ACGTGCGA | 0.229 ± 0.046 |
| CCGACTCA | -0.185 ± 0.0089 |

| Sequence | PBM 8-mer E-score |
| --- | --- |
| ACGTGCCT | 0.252 ± 0.0048 |
| GCGACGAC | -0.0631 ± 0.081 |
| AATATGCG | 0.0644 ± 0.011 |
| CCCAGTTA | -0.0517 ± 0.012 |
| CAAAATAC | 0.189 ± 0.047 |
| CCCATGCG | 0.187 ± 0.058 |
| CAAAATGA | 0.287 ± 0.014 |
| AGACAGCG | -0.103 ± 0.063 |
| GCCCGGAC | -0.319 ± 0.01 |
| AAAGGATG | 0.0585 ± 0.087 |
| AGTAGAAA | 0.184 ± 0.098 |
| ACTTGCTA | 0.0291 ± 0.18 |
| AAATCACA | 0.163 ± 0.043 |
| CTATAACA | 0.129 ± 0.045 |
| TAAATACA | 0.248 ± 0.0097 |
| AAATTGTT | 0.0622 ± 0.024 |
| AATATTAG | 0.152 ± 0.15 |
| GAGATAAC | 0.104 ± 0.025 |
| CGGGGTCC | -0.276 ± 0.066 |
| AACAGTGG | -0.0694 ± 0.089 |
| CAATAATC | 0.00647 ± 0.1 |
| ACACACGT | 0.295 ± 0.028 |
| AGTAGCTA | 0.178 ± 0.057 |

| Sequence | PBM 8-mer E-score |
| --- | --- |
| GTATTGAA | 0.119 ± 0.057 |
| CTATTATA | 0.0186 ± 0.0034 |
| ATAATTCG | 0.147 ± 0.059 |
| CCTGTTGC | 0.0294 ± 0.077 |
| AGGTGACG | -0.053 ± 0.045 |
| ACCATATC | 0.0455 ± 0.019 |
| CTACCTAA | 0.0741 ± 0.11 |
| GTATGAGA | 0.109 ± 0.033 |
| AATAGAGG | 0.00232 ± 0.055 |
| ATTGTCTC | -0.142 ± 0.088 |
| CTATACAG | 0.0775 ± 0.017 |
| TCGTGACA | 0.0356 ± 0.012 |
| ACATGCAC | 0.244 ± 0.065 |
| AAACCACA | 0.223 ± 0.0085 |
| AATCATGA | 0.134 ± 0.038 |
| CGTACACA | 0.15 ± 0.012 |
| ATCATAAA | 0.142 ± 0.15 |
| CGTTCATC | 0.0464 ± 0.14 |
| CATGATGG | -0.0865 ± 0.045 |
| CTGGATAA | -0.0145 ± 0.043 |
| GCATTACA | 0.133 ± 0.049 |
| GCTGGCCA | -0.0533 ± 0.076 |
